Results: ChEMBL document CHEMBL3988442, “University of Dundee, Small-Polar-MMV Screening Library” (2021)
About 420 (0.61%) of roughly 69,000 compounds showed an effect of 50% or more. For the sample, strong results were picked, then their nearest neighbours and some compounds at random.

biological target: T1, Histidine--tRNA ligase (Leishmania infantum) (UniProt A4I591); experiment: Leishmania infantum Histidine tRNA synthetase (LdHisRS); format: functional; design: scale not given: in the data most compounds retested in dose-response had high values; settings: 30 µM
T1 sequence (whole entry): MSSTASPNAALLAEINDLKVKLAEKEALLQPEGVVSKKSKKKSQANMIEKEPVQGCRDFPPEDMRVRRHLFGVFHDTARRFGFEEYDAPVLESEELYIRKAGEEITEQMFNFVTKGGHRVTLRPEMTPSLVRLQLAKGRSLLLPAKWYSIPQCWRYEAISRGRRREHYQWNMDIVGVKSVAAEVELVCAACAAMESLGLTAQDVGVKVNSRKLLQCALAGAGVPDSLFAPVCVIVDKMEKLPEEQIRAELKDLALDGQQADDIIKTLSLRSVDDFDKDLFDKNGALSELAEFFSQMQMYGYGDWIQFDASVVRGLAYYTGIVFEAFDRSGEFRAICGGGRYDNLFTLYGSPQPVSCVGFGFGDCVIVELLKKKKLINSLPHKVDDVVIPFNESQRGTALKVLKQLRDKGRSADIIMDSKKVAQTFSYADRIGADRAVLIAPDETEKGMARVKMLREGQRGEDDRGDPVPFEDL

Row | SMILES | Percent Effect
1 | CN(C)CCN1CCO[C@H]2CCN(C(=O)c3cccs3)CC[C@@H]21 | 15.4%
2 | Cn1cc(NC(=O)N2CCC(CN3CCCC3)CC2)ccc1=O | 6.38%
3 | Cc1oncc1C(=O)N[C@@H]1CN(c2ncccn2)C[C@@H]2CCCO[C@@H]21 | 20%
4 | CC(C)(C)CC(=O)N1CC[C@H]2NC(=O)N(Cc3ccccc3)C(=O)[C@H]21 | 30.6%
5 | c1ccc(Oc2ccc(OC34CCCN(CC3)C4)cc2)cc1 (stereo not given) | 61.2%
6 | Cc1nn(CCC#N)c(C)c1[C@@H]1C=C[C@@H](NCc2cccc(Cl)c2)C1 | 50%
7 | CCc1cnc(N2C[C@H](OCc3csc(C)n3)[C@H]3COC[C@H]32)nc1 | 20.7%
8 | Cc1nc(CN(C)C2CCN(Cc3ccc4ccccc4n3)C2)no1 (stereo not given) | 53.1%
9 | O=S(=O)(C1CC1)N1CCO[C@H]2[C@H](OCC3CC3)CC[C@@H]21 | 5.56%
10 | NC(=O)N1CC[C@@H]2O[C@@H](COCC(=O)N3CCCC3)CC[C@@H]21 | 0%
11 | Cc1cnccc1NC(=O)CCc1ccsc1 | 9.33%
12 | COc1ccsc1C(=O)Nc1cc(Cl)c(=O)n(C)c1 | 103%
13 | CS(=O)(=O)NCC1CCCN(C(=O)Nc2cccc3ccccc23)C1 (stereo not given) | 33%
14 | O=C(CC1=CSC2=NCCN12)N1CCCC(CCc2cccc(F)c2)C1 (stereo not given) | 28.3%
15 | O=C(NCC1CC1)[C@@H]1CCO[C@@H]2CCN(CCc3ccccc3)C[C@H]21 | 13.7%
16 | Cc1nnc([C@]23COC[C@H]2CN(Cc2cnn(C)c2)C3)o1 | 27.4%
17 | CN1C(=O)CO[C@H]2CN(C(=O)c3ccc4c(c3)CCCC4)C[C@@H]21 | 0%
18 | Cn1nc(Cn2ccnc2)c2c1CN(c1nccs1)C2 | 52.6%
19 | C(=C\c1ccc(CN2CCCC2)cn1)/c1ccccc1 | 22.6%
20 | Cc1cs/c(=N/C(=O)c2csc(NCC(C)C)n2)[nH]1 | 75.3%
21 | N#Cc1ccc(C(=O)N2CC[C@H]3[C@H]2CCN3CC2CCOCC2)cc1 | -5.77%
22 | Cc1nonc1CN(C)c1nc(-c2cccnc2)nc2c1CCNC2 | 67.5%

Row | SMILES | Percent Effect
23 | Cc1ncsc1CN1C[C@@H]2CCCO[C@@H]2[C@H](N(C)C(C)C)C1 | 14%
24 | CC(C)c1nc(CN2CCC(CO)CC2)cs1 | 13.2%
25 | c1ccc(CN2CC[C@@H]3O[C@H](COCc4ccncc4)CC[C@@H]32)nc1 | 10.9%
26 | O=C(NCCNc1cncc(Br)c1)c1ccc(O)cc1 | 42.5%
27 | COc1cccc(CNc2nc(N3CCOCC3)ns2)c1OC | 13.5%
28 | Cc1cccc(OCCNC(=O)CN2CCc3cncnc3C2)c1 | 20.2%
29 | CSCC(=O)N1C[C@H]2CC[C@@H]1CN(Cc1ccccc1)C2 | 26.9%
30 | CNc1nc2c(s1)C(c1c(Cl)cccc1Cl)CC(=O)N2 (stereo not given) | 74.3%
31 | NC(=O)C1CCN(C(=O)Cc2cnc(-c3c(Cl)cccc3Cl)s2)CC1 | 12.1%
32 | CCCS(=O)(=O)N1C[C@H](N(C)Cc2ccco2)[C@@H]2OCCC[C@@H]21 | 9%
33 | CS(=O)(=O)NC1CCN(C(=O)NCC2CCCO2)CC1 (stereo not given) | 11%
34 | COc1cncc(-n2nc(C)c(CC(C)=O)c2C)c1 | 34.2%
35 | COc1cccc(-c2n[nH]c3c2CN(C(=O)c2ccncc2)CC3)c1 | 0%
36 | O=C(CC1CC1)N[C@@H]1CN(Cc2ccoc2)C[C@@H]2CCCO[C@@H]21 | -31.4%
37 | c1cc(-c2ccc3c(c2)CCC32CCNCC2)ccn1 | 53.5%
38 | CS(=O)(=O)N1CC[C@H]2C[C@@H](C(=O)N3CCOCC3)O[C@@H]2C1 | -3.77%
39 | CC(C)N(C)C[C@H]1OC[C@@H]2CCN(Cc3cccc(C#N)c3)C[C@@H]21 | 10%
40 | CN(Cc1ccco1)C(=O)Nc1ccc(=O)n(C)c1 | 102%
41 | CNc1cc2c(nn1)CCN(C(=O)c1coc(Br)c1)C2 | 52.2%
42 | CNc1nc2c(s1)C(c1c(F)cccc1Cl)CC(=O)N2 (stereo not given) | 120%
43 | O=C(Nc1cnccn1)[C@@H]1COC[C@H]2CN(C3CCC3)C[C@H]21 | 12.3%
44 | COc1ccc2c(c1)CC(NCc1cccc(NC(C)=O)c1)CC2 (stereo not given) | 43.6%

Row | SMILES | Percent Effect
45 | COc1ccc(CN2C[C@@H]3COC[C@@H](N4CCN(C)CC4)[C@@H]3C2)cc1 | 17%
46 | Cc1cc(C)c(CNC(=O)N2CCCC2c2ccccn2)c(=O)[nH]1 (stereo not given) | 12.3%
47 | COCc1nc2cc3c(cc2c(=O)o1)OCCCO3 | 15.7%
48 | C1CC(CN2C[C@@H]3C[C@@H](c4nnc(C5CC5)o4)O[C@@H]3C2)CCO1 | 11.1%
49 | CCc1ncc2c(n1)CN(c1nnc(C)c(C)c1C#N)CC2 | 12%
50 | COCCN1CCC2(CC1)CN(CCn1cccn1)C(=O)CO2 | 16.2%
51 | Cn1nc2c(cc1=O)CN(Cc1nc(-c3ccoc3)no1)CC2 | 16%
52 | Cc1nnc([C@@]23CCO[C@@H]2CCN(Cc2cccc4ccccc24)C3)o1 | 5.94%
53 | Cc1cccc(N2Cc3nc(=O)n(Cc4cccc(F)c4)n3C2=O)c1 | 14.1%
54 | CN(C)CC(=O)N1CCCC1c1ccccn1 (stereo not given) | 8.63%
55 | N#CCCSc1sc2c(O)cc(O)nc2c1C#N | 74.2%
56 | O=C(NCC1CC1)[C@@H]1CCO[C@@H]2CCN(Cc3ccsc3)C[C@H]21 | 20%
57 | Cn1cc(N2C(=O)CC[C@@H]3[C@H]2CCN3Cc2nccs2)cn1 | 9.72%
58 | CN(C)S(=O)(=O)N1CC[C@]2(O)CCN(CCCc3cccnc3)C[C@@H]2C1 | 18.4%
59 | COC[C@@]12CC[C@@H](N3CCOCC3)C[C@H]1CCN(c1cc(C)ccn1)C2 | 19.4%
60 | CCCn1cc(NC(=O)c2ccc(NC(=O)NC3CC3)cc2)ccc1=O | 92.8%
61 | Cc1occc1CN(C)C(=O)Nc1ccc(=O)n(C)c1 | 102%
62 | O=C(Cc1ccncc1)N1C[C@@H]2CC[C@H](C1)N(Cc1ccccc1)C2=O | 6.56%
63 | CN1CCO[C@@H]2CN(S(=O)(=O)c3ccc(F)cc3)CC[C@@H]2C1 | 17.9%
64 | CN1C[C@@H]2CC[C@H](CC1=O)N2C(=O)c1cc2ccccc2[nH]c1=O | 19.5%
65 | Cc1cc(NC(=O)CN2CCc3nn(C)c(=O)cc3C2)no1 | 100%
66 | CC(C)Oc1ccccc1C1CC(=O)Nc2c1cnn2C (stereo not given) | -14.3%

Row | SMILES | Percent Effect
67 | O=S1(=O)C[C@@H]2[C@H](C1)N(Cc1cc(F)cc(Cl)c1)CCN2CCO | 0%
68 | COc1ccccc1CN1C(=O)O[C@@H]2CN(CC3CC3)C[C@@H]21 | 10%
69 | CN1CCC(O)(CCNC(=O)[C@@]23CNC[C@@H]2CN(C2CCCC2)C3)CC1 | 10.3%
70 | Cn1ncc2c1NC(=O)CC2c1ccccc1Cl (stereo not given) | 14.3%
71 | CCN1C[C@H]2C3(CCN(S(C)(=O)=O)CC3)CC[C@@]2(C(=O)N(C)C)C1 | 12%
72 | Cc1cccc(C(=O)N2CC[C@@H]3CN(c4ncccn4)CCO[C@@H]3C2)c1 | 10%
73 | CCCn1nc2c(cc1=O)CN(c1ncnc3sccc13)CC2 | 15.3%
74 | O=C(Cc1csc(-c2ccco2)n1)N1CCN(c2cnccn2)CC1 | 56.8%
75 | Cn1cc(C(=O)N[C@@H]2CN(Cc3cccnc3)[C@@H]3CCCO[C@@H]32)cn1 | 22.9%
76 | CCn1nc2c(cc1=O)CN(CC(=O)Nc1cc(C)no1)CC2 | 15.2%
77 | COc1ccc(NC(=O)CCC(C)C)c(N2CCN(C(C)=O)CC2)n1 | 11.6%
78 | COc1ccc(C)cc1CN1CCC(c2cc3ncccc3cn2)CC1 | 60.6%
79 | CNC(=O)CN1CCO[C@H]2CN(CC3CCOCC3)C[C@H]21 | 32%
80 | O=C(CC1CCCC1)Nc1ccc(-n2cc(Br)cn2)nc1 | 10.5%
81 | O=C(C1CCC1)N1CCN(Cc2ccc(F)cc2)[C@H]2CS(=O)(=O)C[C@H]21 | 17.8%
82 | Cc1nn(C)c(C)c1-c1c(-c2ccccc2)ncn1[C@H](CO)C(=O)O | 1.57%
83 | CCc1ccccc1OCCN1CC[C@@]2(O)CCNC[C@H]2C1 | 15.8%
84 | COCCN1C[C@@H]2CN(Cc3ccc(C)s3)CCC[C@]2(C(=O)O)C1 | -8.18%
85 | Cc1cccc(CN2C[C@@H]3COC[C@]3(CNC(=O)C3CCC3)C2)c1 | 17.8%
86 | COCCN1C(=O)C[C@H]2[C@H]1CCN2C(=O)c1ccc[nH]1 | 22.6%
87 | O=C(NC1CC(F)(F)C1)[C@]12COC[C@H]1CN(Cc1ccccc1)C2 | 24%
88 | O=C([C@H]1CCS(=O)(=O)[C@@H]2CN(CCc3ccccc3)C[C@H]12)N1CCCC1 | 17.6%

Row | SMILES | Percent Effect
89 | CC(C)CC(=O)N1C[C@@H]2CCN(c3ncccn3)C[C@@H]2C1 | 17.1%
90 | Cc1nc(CO[C@H]2CN(C(=O)c3cccn3C)[C@@H]3COC[C@H]23)cs1 | -6%
91 | COc1cccc(CNc2cc(C)nc(-c3ccncc3)n2)c1OC | 52%
92 | Cn1ccnc1CN1C(=O)CO[C@H]2CN(CCCc3ccccc3)C[C@H]21 | 17.6%
93 | Cn1cccc1C(=O)N[C@@H]1CN(Cc2cccs2)[C@@H]2COC[C@@H]21 | 5.71%
94 | O=C(Cn1c(-c2ccco2)cc2cccnc21)N1CCCC1 | 76.5%
95 | COCCN(C)C(=O)c1nc2c(s1)CCCN2C | 24.6%
96 | Cc1ccc(N2CC[C@@H]3O[C@@H](COCc4cccnc4)CC[C@@H]32)nn1 | 13.2%
97 | CCN(C(=O)c1nc2c(s1)CCCN2Cc1ccccc1)C(C)C | 74.4%
98 | Cn1cc(NS(=O)(=O)c2ccc(F)c(F)c2)ccc1=O | 47.3%
99 | O=C(CN1CCc2cncnc2C1)NCCOc1ccccc1 | 50%
100 | CCc1cnc(CN(C)C(C)C(=O)N2CCc3ccccc3C2)s1 (stereo not given) | 9.09%
101 | O=C1N(c2ccccc2)C[C@H]2CN(C3CCC3)CCN12 | 22.2%
102 | CCN(Cc1cccc2c1OCO2)CC1CCCO1 (stereo not given) | 20%
103 | Cc1nc(CN(C)C2CCN(Cc3nc4ccccc4n3C)C2)no1 (stereo not given) | 10.3%
104 | Cc1nc(CN2C[C@@H]3CN(C(=O)c4cccn4C)C[C@@H]3C2)cs1 | -1.92%
105 | Cc1noc(C)c1CN1CC[C@H]2OCC[C@@H](C(=O)N3CCCO3)[C@H]2C1 | 20%
106 | Cc1cc(C(=O)N2C[C@@H]3COC[C@]3(CN(C)C)C2)sc1C | -39.3%
107 | Cc1nc([C@@H]2C[C@H]3CN(Cc4scnc4C)C[C@H]3O2)no1 | 17.1%
108 | COCCN1C[C@H]2CN(C(=O)c3ccno3)CCN2C1=O | 11.1%
109 | O=C1CC(c2ccc(C(=O)O)cc2)c2ncn(-c3cccc(F)c3)c2N1 (stereo not given) | 46.6%
110 | c1cncc(COCC2C[C@@H]3OCCN(Cc4cccnc4)[C@H]3C2)c1 (stereo not given in full) | 28.3%
